Source: PubChem BioAssay (National Center for Advancing Translational Sciences (NCATS))
ERG Ets-DNA blk = qHTS for Small Molecule Inhibitors of the ERG Ets/DNA interaction; fluorescence polarization, His-ERG Ets domain / labelled DNA; Potency, µM (top dose mostly 76.9 µM), for the others: at the top dose FP activity, negative = inhibition, usual class: inhibitors; hit rate 0.028% among 370,000; AID 624246, 2012; active = well fitted inhibition curve with a large enough effect in the polarisation, with a control signal flat; inconclusive = small, poorly fitted or top-dose-only effect, or effect the other way, or a change in a side signal; inactive = no such curve, though single readings can be large or run the other way; the % refers to the polarisation;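 also: polarization taken with two DNA probes labelled with fluorescein and Texas red; potency is read from the fitted curve at half-maximal effect; % of control where 0% means no effect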
Target sequence (P11308 whole entry, looked up, the tested form may be a part): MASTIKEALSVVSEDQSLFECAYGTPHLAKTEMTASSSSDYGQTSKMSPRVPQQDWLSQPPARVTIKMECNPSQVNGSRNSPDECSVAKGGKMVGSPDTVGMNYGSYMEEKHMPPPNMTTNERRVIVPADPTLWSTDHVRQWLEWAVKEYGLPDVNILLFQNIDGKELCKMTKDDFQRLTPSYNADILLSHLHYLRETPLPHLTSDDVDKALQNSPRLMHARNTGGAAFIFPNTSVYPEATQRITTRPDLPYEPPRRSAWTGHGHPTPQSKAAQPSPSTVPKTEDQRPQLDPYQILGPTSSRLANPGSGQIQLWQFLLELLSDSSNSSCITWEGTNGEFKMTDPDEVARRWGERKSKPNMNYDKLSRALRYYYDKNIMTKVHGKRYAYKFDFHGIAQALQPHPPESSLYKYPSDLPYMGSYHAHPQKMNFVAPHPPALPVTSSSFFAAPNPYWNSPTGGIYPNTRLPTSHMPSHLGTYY
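His-tagged ERG Ets domain (1 uM in the protein solution; 300mM KCl, 50mM Tris-HCl, 1mM EDTA, 1mM DTT, pH 7.5) received compound, then a probe mix of 5 nM fluorescein-DNA and 100nM Texas-615-DNA. Fluorescence polarization was read for both dyes.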
a7 integrin act = qHTS for Activators of Integrin-Mediated Alleviation for Muscular Dystrophy. Potency, µM (top dose mostly 38.3 µM), inactives show at the highest dose activation, actives largely listed as activators. hit rate 0.064% among 350,000. AID 624291, 2012. alpha7betagal myoblasts, beta-gal FDG fluorescence, 48 h;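 also: potency is read from the fitted curve at half-maximal effect; 100% = response of the positive control SU9516; nearly all actives have a fitted effect of over 60% in size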
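alpha7betagal+/- myoblasts (passage 13, 250/well) treated 48 h at 37C with compounds at 1:260 dilution of DMSO stock. Lysed, then beta-galactosidase activity read as FDG fluorescence (ex 480/em 540) after 30 min, with pre-read for autofluorescence.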
RORgamma inh = qHTS for inhibitors of ROR gamma transcriptional activity; Nuclear receptor ROR-gamma (Mus musculus), P51450; Drosophila S2 Gal4-RORgamma UAS-luciferase reporter, 20 h; Potency, µM (series often up to 53.6 µM), for the others: top-dose activity change, negative = inhibition, most hits filed as inhibitors; hit rate 5.4% among 310,000; AID 2551, 2010; also: potency is read from the fitted curve at half-maximal effect; % is scaled to controls: 0 for no effect and ±100 for the full control effect; nearly all actives have a fitted effect of over 60% in size
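In this cell-based reporter format, copper sulfate (700 uM final) drives Gal4–ROR gamma fusion expression from a metallothionein promoter in Drosophila Schneider cells; compounds preincubated 1 hr, reporter read after 20 hr at ambient temperature.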
Giardia killer = Small Molecules that selectively kill Giardia lamblia: qHTS | Giardia lamblia trophozoite viability | activity change, % at 7.66 µM, hits read low | hit rate 0.15% among 340,000; in the data active = activity change below about -80%; inconclusive = between about -30% and that limit;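 also: parasites exposed to compound for two days anaerobically before the ATP read; % is scaled to controls: 0 for no effect and ±100 for the full control effect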
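ATP-content bioluminescence gauges trophozoite survival. Cells (100/well) receive compound and incubate anaerobically for 48 hrs at 37 deg C; detection reagent follows for 15-30 min at room temperature.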
Gal4-VP16 FLuc = VP16 counterscreen qHTS for inhibitors of ROR gamma transcriptional activity; Drosophila S2 Gal4-VP16 UAS-luciferase, luminescence, 20 h; Potency, µM (top dose mostly 53.6 µM), without a hit: at the highest dose activity, negative = inhibition, most hits filed as inhibitors; hit rate 3.5% among 310,000; AID 2546, 2010;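 also: Gal4-VP16 expression switched on by copper sulfate through the metallothionein promoter; potency is read from the fitted curve at half-maximal effect; % is scaled to controls: 0 for no effect and ±100 for the full control effect; nearly all actives have a fitted effect of over 50% in size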
The depositor's hits bear a star; ? = inconclusive; . = no result given; [ ] = another dose, or the depositor's remark. The full list was thinned out, with hits kept by preference. Unless noted, calls follow the shape of the dose curve; as a rule, active = well fitted curve in the direction sought with a large enough effect; inconclusive = small, poorly fitted or top-dose-only effect, or another doubt; inactive = no such curve, though single readings can be large; an effect the other way counts as inactive or inconclusive.

SMILES | ERG Ets-DNA blk | a7 integrin act | RORgamma inh | Giardia killer | Gal4-VP16 FLuc
Cc1ccc(-c2cc(C(=O)N/N=C\c3cnn(C)c3C)c3ccccc3n2)cc1C | -2% | -16% | 11µM* | 6 | ?
COc1ccc(-n2nnc3c(SC(C(C)=O)C(=O)N(C)C)ncnc32)cc1 (stereo not drawn) | 25% | -5% | 0% | -4 | -7%
CC(C)N(Cc1ccccc1)C(=S)Nc1ccccc1F | -2% | 0% | -35% | 0 | 1%
COc1cccc(C(=O)Nc2cccc(-c3nnc(-c4ccccc4)o3)c2)c1 | -1% | -5% | . | -5 | .
COc1ccc(Cl)cc1NC(=S)Nc1ccccc1C | 12% | 12% | 11µM* | -6 | ?
CN(c1ccccc1)c1nc(C#N)nc(N2CCOCC2)n1 | . | . | . | 4 | .
COC(=O)CSCC(=O)Nc1nnc(-c2cccc(C)c2)s1 | 6% | -9% | 13µM* | -12 | -29%
O=C(NC(=S)N1CCCCC1)c1cccs1 | . | 10% | 0.79µM* | -1 | 1.3µM*
COc1cccc(/C(O)=C/c2nc3ccc(C(=O)NCCc4ccc(Cl)cc4)cc3[nH]c2=O)c1 | 10% | -6% | ? | -9 | 14µM*
O=C1C[C@@H](c2ccccc2Cl)N1S(=O)(=O)c1ccccc1[N+](=O)[O-] | . | . | -9% | -11 | 15%
COC(=O)N[C@@H](/C=C/c1ccccc1)/C(C(=O)OC)=C(\C)NCc1ccccc1 | . | . | -41% | . | -10%
CCOC(=O)C1CCCN(S(=O)(=O)c2ccc(S(=O)(=O)N(CC)CC)cc2)C1 (stereo not drawn) | -1% | -42% | 6.3µM* | -13 | 4.5µM*
COc1ccc(NC(=S)Nc2cccc([N+](=O)[O-])c2)cc1 | -2% | 10% | 13µM* | -9 | -30%
Cc1ccc2oc(=O)c3cc(C(=O)N4CCN(c5ccccc5)CC4)sc3c2c1 | 7% | . | . | . | .
O=C(Nc1nccs1)c1cc2c(s1)-c1ccccc1OC2 | -3% | -44% | 5µM* | 2 | 4.5µM*
COc1cccc(/C=N\NC(=O)c2ccc(Cn3cc(Br)c([N+](=O)[O-])n3)o2)c1O | -2% | -36% | 3% | -2 | 0.28µM*
S=C(NCCCc1cnc[nH]1)NCCCN(CCc1ccc(Cl)cc1)c1ccc(Br)cn1 | . | . | . | 5 | .
Cc1ccc(-c2csc(N(CCCN(C)C)C(=O)c3ccco3)n2)cc1 | -4% | -63% | 0.63µM* | -9 | 3.5µM*
Cc1ccc(S(=O)(=O)N2C(=O)CCC2C(=O)N2CCCCC2)cc1 (stereo not drawn) | -6% | 36% | -37% | -12 | -12%
Cc1ccnc(NC(=O)c2ccc3c(c2)OCO3)c1 | 4% | -1% | 13µM* | ? | ?
Brc1ccc(/C=N/Nc2nncc(-c3ccccc3)n2)o1 | . | . | 3.5µM* | . | -6%
Cc1[nH]c2ccc(-c3n[nH]c(=S)n3C)cc2c1C | . | ? | 11µM* | -17 | ?
CS(=O)(=O)c1cnc(-c2cccnc2)nc1N | -9% | 10% | 1% | 19 | 2%
COCc1cc(/C=N\NC(=O)COc2ccccc2)ccc1OC | -4% | 6% | 8% | -19 | 12%
S=C(NCc1ccncc1)Nc1ccc(Cl)cc1Cl | 1% | 10% | 8% | -3 | -19%
SMILES | ERG Ets-DNA blk | a7 integrin act | RORgamma inh | Giardia killer | Gal4-VP16 FLuc
CC1CN(C(=O)CCNC(=O)c2ccc(Cl)cc2)CC(C)O1 (stereo not drawn) | -1% | ? | -12% | 32 | -13%
CCc1ccc(NC(=S)Nc2ccc3[nH]c(=O)[nH]c3c2)cc1 | -6% | -19% | 13µM* | 1 | -65%
COc1cc(Cl)c(C)cc1NC(C)C(=O)Nc1cc(C(F)(F)F)ccc1N1CCOCC1 (stereo not drawn) | -11% | -9% | -5% | -10 | -2%
O=C(NC(=S)NNC(=O)c1ccccc1O)c1ccc([N+](=O)[O-])cc1 | -4% | 2% | 2% | 15 | 4%
CCn1cc(C2=NC(c3ccccc3)CO2)c2ccccc21 (stereo not drawn) | 23% | -10% | 10µM* | -1 | -9%
Cc1cccc(C)c1N=C1C(=O)Nc2ccccc21 | -3% | -1% | ? | ? | 18µM*
Cc1cccc2c1-c1sc(C(=O)Nc3cccnc3)cc1CO2 | -5% | -5% | -14% | 8 | 16%
O=C(NC(=S)N1CCN(c2ccc(O)cc2)CC1)c1ccco1 | 0% | 0% | . | 5 | .
COCC(=O)N1CCC2CC1c1c(-c3ccc(C(F)(F)F)cc3)cccc12 (stereo not drawn) | 6% | 21% | . | 9 | .
CCCn1c(=N)n(CC(=O)c2ccc([N+](=O)[O-])cc2)c2ccccc21 | ? | -5% | 1.6µM* | 11 | -8%
CC(C)(C)c1ccc(C(=O)NNC(=O)C2CCCCC2)cc1 | 8% | -20% | 19% | -9 | 0%
CCN(CC)S(=O)(=O)c1ccc(NC(=O)CO/N=C(\N)c2ccccc2)cc1 | 3% | -6% | . | 0 | .
O=C(CCSc1nc2ccccc2s1)N/N=C/c1c(O)ccc2ccccc12 | 3% | -18% | 1.4µM* | 2 | 1µM*
CCOC(=O)c1cnc2ccc(OC)cc2c1NCc1ccccc1 | -2% | -14% | ? | 13 | ?
Cc1ccc(-n2nc(CO)c(C(=O)NCCCc3ccccc3)n2)cc1C | 4% | . | . | . | .
COc1ccc(OC)c(NC(=O)Cn2c(=O)n(CC3CCCO3)c(=O)c3cc(OC)c(OC)cc32)c1 (stereo not drawn) | -4% | 10% | -28% | 4 | -3%
CCC(C)NC(=O)CSc1nnc(-c2cc(OC)c(OC)c(OC)c2)c(-c2cc(OC)c(OC)c(OC)c2)n1 (stereo not drawn) | 2% | -20% | 2.8µM* | 5 | ?
CC(C)(C=O)C1=CC(=O)c2ccccc2C1=O | 2% | -46% | 14µM* | -6 | 5µM*
CC(C)c1ccc(NC(=S)NN(c2ccccc2)c2ccccc2)cc1 | 10% | ? | 3.2µM* | 17 | 5µM*
Cc1ccc(-c2cnc(N)n2C)cc1C | -3% | -9% | 20µM* | -4 | ?
COc1ccc(N2C(C)=CS/C2=C(/C#N)c2nnc(N3CCOCC3)n2-c2ccccc2)cc1 | . | -38% | 13µM* | 3 | 0%
O=C(CCN1CCN(c2ccccc2)CC1)NNC(=S)Nc1ccccc1Cl | 7% | -27% | 8.9µM* | 2 | -20%
CC(C)(C)c1ccc(C(=O)Nc2ccc(Cl)cc2)cc1 | 9% | 31% | 3% | -16 | -5%
CCOc1cccc(CNc2ccc(O)cc2)c1OCc1ccc(Cl)cc1Cl | ? | 0% | 16µM* | 21 | ?
O=C(N/N=C/c1ccc(Br)s1)c1ccncc1 | -9% | -5% | 0.79µM* | -2 | 1µM*
CC(C)N1C(=O)N(c2cccc(Cl)c2)C(C)(O)CC1(C)C (stereo not drawn) | 0% | 0% | 7.9µM* | 2 | -3%
O=C(O)CCCc1nc(-c2ccc(Cl)cc2)no1 | -7% | 9% | 0.35µM* | 3 | ?
